{"source": "the supplement of paper PMC6555819"}
{"tested_on": "VDR:RXRa (NR concentration 270 nM, RXRa partner concentration 90 nM)", "experiment": "PBM binding z-score (relative to random genomic background probes); higher = stronger binding; sequences stand for … in GC…GCGATTGACAGCGTAGAATGAAGG", "protocol": "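Protein-binding microarray (Agilent 4x180K custom design, double-stranded 60-nt probes: 5' GC cap, 34-nt variable region, 24-nt constant primer region; full probe sequence given). Purified or IVT nuclear receptor:RXRα heterodimers (3:1 NR:RXRα, mostly 270:90 nM) or homodimers were incubated for 1 h in PBS with 2% milk and no ligand, then detected with Alexa488 antibodies. Fluorescence from o1-orientation probes (~5 replicates averaged) was converted to z-scores against 500 random hg19 background probes. Variable regions are seed direct-repeat (DR0–DR5) sites, all their single-nucleotide variants and half-site ablations.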"}
{"sequence": "ATATGTAGGTTTTCGGGTCATTCAGTTTGCGCAT", "PBM binding z-score": 5.07}
{"sequence": "ATATGTAGGTTAGCTGGGATCATTCAGACTAGGC", "PBM binding z-score": 0.919}
{"sequence": "CTTGCTAGGTCAATGGTCAGCTAAAGCAGCTCGC", "PBM binding z-score": 0.921}
{"sequence": "CCTTACGGGTCACTCCAGGTTATACCATCGGAGT", "PBM binding z-score": 4.19}
{"sequence": "ATCTCTAGGTAAGACTCAGTTCGGTGAAGAACGC", "PBM binding z-score": 0.216}
{"sequence": "TTACCAAGGTGAGCTGAAGTCGTTGATCCAACTC", "PBM binding z-score": -0.383}
{"sequence": "CGTCCAAGGTAAAGGTCAGTGAAAGAGACTCGAA", "PBM binding z-score": 2.43}
{"sequence": "CGTCCAAGGTCAAAGGTCAGTCAAGAGATGACGG", "PBM binding z-score": 6.84}
{"sequence": "ATCCCTAGGTAACCAAGTTCAGTGAATGCCGAAC", "PBM binding z-score": 4.31}
{"sequence": "ATATGTAGGTTAACGGGTCATTCAGTTTGCGCAT", "PBM binding z-score": 5.16}
{"sequence": "AGTCAAAGTTCATCTAGGTAACGGAAGATATGCT", "PBM binding z-score": 4.95}
{"sequence": "CCGACTGGGGCAGAAAGTTTACCATACCATCCGG", "PBM binding z-score": 0.484}
{"sequence": "AGTCAAAGTTCATCTAGGTTACGTAAGATATGCT", "PBM binding z-score": 5.8}
{"sequence": "AGAACGAGGGCACGCTGACTTGATAGCAGAGTAG", "PBM binding z-score": 1.02}
{"sequence": "CGTCCAAGGTCAAAGCTAGGTCAGTGAAAGCATT", "PBM binding z-score": 5.25}
{"sequence": "ACAGACAGGTGAGTGAAGGTAAGTCAGCTGGACG", "PBM binding z-score": -0.37}
{"sequence": "CCTACTGGGCCAAAAAGGTCATTAATGCCGATAA", "PBM binding z-score": 4.53}
{"sequence": "CCTTCTGGGCCAAAAAGGTCATTGATGCCGATAA", "PBM binding z-score": 4.86}
{"sequence": "AGTCAAAGTTCAGGACGAGGTAACGTATAGCACG", "PBM binding z-score": 3.14}
{"sequence": "CCTACTGGGCCAAAAAGGTCCTTGATGCCGATAA", "PBM binding z-score": -0.189}
{"sequence": "GCGACTGGGGCAAAGCAGGCTACCATAAGGTTGG", "PBM binding z-score": -0.662}
{"sequence": "TCATATATGTAAAGGTGAAAGTCGAACGATATGA", "PBM binding z-score": 1.17}
{"sequence": "CCGACTGGGGCATCAGGTTACCATAAGCCAGCCC", "PBM binding z-score": -0.451}
{"sequence": "TCTTGTAAATCAAGCAGGTTAAGAAAGCCTGAGT", "PBM binding z-score": 0.479}
{"sequence": "ACAGACCGGTGATGAAGGTAACTCAGGCTATCAT", "PBM binding z-score": -0.216}
{"sequence": "TCGAGTACGTTACCAATGGGGCATTCAGCTTTCT", "PBM binding z-score": 0.458}
{"sequence": "CCGACTGGGGCAGAAAGGTTACCCTACCATCCGG", "PBM binding z-score": 0.717}
{"sequence": "TGGAGTAGGTTACCAATGGGGCATTCAGCTTTCT", "PBM binding z-score": 0.293}
{"sequence": "ATATTTAGGTTATCGGGTCATTCAGTTTGCGCAT", "PBM binding z-score": 5.35}
{"sequence": "CGTCCAAGGTCAAAGGTCAGTGCAGAGATGACGG", "PBM binding z-score": 6.57}
{"sequence": "TCTAGTTGGTCACGGAGGTCACTCACGACGGGTA", "PBM binding z-score": 5.6}
{"sequence": "GCGACTGGGGCAAAGCAGGTTGCCATAAGGTTGG", "PBM binding z-score": -0.612}
{"sequence": "CCAGACAGGTGAGAACGTAACTCAGCCTCGATTA", "PBM binding z-score": -0.0392}
{"sequence": "CAAACTAGGTCAGGAGGTCAAAGTCCGCTTCCCG", "PBM binding z-score": 5.18}
{"sequence": "GCATATAGGTAATACAAGGTGTAAGTCCGATTGT", "PBM binding z-score": -0.12}
{"sequence": "AATACAGGGTCATCGTAAGCCAGAGTACGCACAG", "PBM binding z-score": 4.87}
{"sequence": "GCGACTAGGGCAAAGCAGGTTACCATAAGGTTGG", "PBM binding z-score": -0.209}
{"sequence": "AACTCTAGGTAACAAGTTCAGTGAAAGAGAGGAC", "PBM binding z-score": 1.61}
{"sequence": "TAGCCTCGGTCATGCGGGCCAGTATAGTGTCGGC", "PBM binding z-score": -0.284}
{"sequence": "TTACCAAGGTGAGATGAGGTCGTTGATCCAACTC", "PBM binding z-score": 4.7}
